Assay results from the supplement of paper PMC10681739.

Key:
ETS1 [1] = biological target: T1, ETS1 (UniProt P14921); test: ETS1 binding intensity (PBM fluorescence), ETS1 alone (arbitrary fluorescence units); higher = stronger binding; conditions: ETS1 concentration 1 nM; RUNX1 concentration 0 nM
T1 sequence: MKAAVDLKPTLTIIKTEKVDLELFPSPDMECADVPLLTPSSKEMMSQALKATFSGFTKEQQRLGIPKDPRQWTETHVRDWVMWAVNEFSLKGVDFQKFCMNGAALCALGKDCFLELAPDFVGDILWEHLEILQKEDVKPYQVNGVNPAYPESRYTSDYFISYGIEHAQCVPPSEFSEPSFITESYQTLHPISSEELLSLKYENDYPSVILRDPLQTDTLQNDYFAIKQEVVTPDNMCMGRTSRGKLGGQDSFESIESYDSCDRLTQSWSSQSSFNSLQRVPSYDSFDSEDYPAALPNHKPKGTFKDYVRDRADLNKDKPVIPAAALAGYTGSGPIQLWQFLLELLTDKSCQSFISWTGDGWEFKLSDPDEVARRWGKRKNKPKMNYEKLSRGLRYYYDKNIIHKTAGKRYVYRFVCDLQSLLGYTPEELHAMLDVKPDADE

RUNX1 [2] = biological target: RUNX1 (UniProt Q01196); test: RUNX1 binding intensity (PBM fluorescence), RUNX1 alone (arbitrary fluorescence units); higher = stronger binding; conditions: RUNX1 concentration 2 nM; ETS1 concentration 0 nM
Sequence of RUNX1 (Q01196 whole entry): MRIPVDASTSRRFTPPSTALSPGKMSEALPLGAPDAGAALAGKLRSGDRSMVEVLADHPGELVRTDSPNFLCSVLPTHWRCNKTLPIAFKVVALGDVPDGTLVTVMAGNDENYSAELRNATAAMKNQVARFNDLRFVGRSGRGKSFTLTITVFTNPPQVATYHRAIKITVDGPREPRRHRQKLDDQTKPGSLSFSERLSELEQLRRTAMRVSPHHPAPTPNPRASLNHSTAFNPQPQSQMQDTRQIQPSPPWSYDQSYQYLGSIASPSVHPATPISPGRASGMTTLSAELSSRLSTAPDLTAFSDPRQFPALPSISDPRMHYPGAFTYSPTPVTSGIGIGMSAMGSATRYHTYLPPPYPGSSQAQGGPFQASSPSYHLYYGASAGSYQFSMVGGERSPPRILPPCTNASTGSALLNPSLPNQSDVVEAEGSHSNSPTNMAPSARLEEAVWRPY
Protocol: (§1)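 Cooperative gcPBM on 36-bp genomic probes with neighbouring ETS1 and RUNX1 sites. Recombinant human RUNX1 (2 nM) was incubated alone or with ETS1 (25 nM) and detected with anti-RUNX1 antibody plus Alexa488 secondary. Values are medians over 4 replicate spots; the RUNX1+ETS1 data were normalised to the RUNX1-only data. The probes sit in constant array flanks that are not printed.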

ETS1 [3] = biological target: T1, ETS1; test: ETS1 binding intensity (PBM fluorescence) in presence of RUNX1, normalised to ETS1-only experiment (arbitrary fluorescence units); higher = stronger binding; conditions: ETS1 concentration 1 nM; RUNX1 concentration 25 nM
RUNX1 [4] = biological target: RUNX1 (UniProt Q01196); test: RUNX1 binding intensity (PBM fluorescence) in presence of ETS1, normalised to RUNX1-only experiment (arbitrary fluorescence units); higher = stronger binding; conditions: RUNX1 concentration 2 nM; ETS1 concentration 25 nM
Protocol: as §1
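For RUNX1 binding intensity (PBM fluorescence) in presence of ETS1, normalised to RUNX1-only experiment in this document: Full-length recombinant human ETS1 or RUNX1 bound to double-stranded 36-bp genomic probes on microarrays, detected by protein-specific primary antibody and Alexa488 secondary, spot fluorescence as median of four replicate spots.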
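For RUNX1 binding intensity (PBM fluorescence), RUNX1 alone in this document: Full-length recombinant human RUNX1 bound to double-stranded 36-bp genomic probes on a high-density microarray, scored as Alexa488 fluorescence per spot via anti-RUNX1 antibody, median of four replicate spots.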

| Sequence | ETS1 binding intensity (ETS1 [1]) | RUNX1 binding intensity (RUNX1 [2]) | ETS1 binding intensity (ETS1 [3]) | RUNX1 binding intensity (RUNX1 [4]) |
| --- | --- | --- | --- | --- |
| GGTCCGGATGTATAAAGCGCGGCCCCCTGCGGGGAG | 910 | 732 | 1020 | 997 |
| ATGGCGGAGCGGAAGTCCCAGCCACAACGCGAAAAG | 3810 | 782 | 5670 | 1370 |
| CCCTACCTCTCCTTCCTGCCACAAGGGAAAGTCACT | 508 | 1390 | 481 | 2550 |
| GTGCAGACAGGAAATAGCTGCTCTGCGGCAGCCCGA | 5830 | 752 | 6350 | 1070 |
| TGTTCAGGAACAGGAAATGAAACCCCGCAGCTTTGA | 8520 | 748 | 11300 | 1150 |
| GCCCCCGGAAGCTGTCGCCCCGTGCGGTGTGTGCTG | 1600 | 787 | 2000 | 1330 |
| TTGACTCGGGAATGTCCGGTCGTGGTAAGCAGGGTG | 770 | 683 | 858 | 999 |
| CCACTGCTTCCGCCTTCTCTGCTGGCTGCGGGGAGC | 545 | 904 | 516 | 2210 |
| CAGCGGCCGTCGCGGGAAGTGCGGTCGCCGCGGCCA | 500 | 871 | 1120 | 966 |
| GAGCAAACGGAGGCAGGAAGTGGTTATGTAACTTCA | 7030 | 810 | 12400 | 2170 |
| AAACTACTTTCCTTCCTACCAAAACCACACTAAAGA | 620 | 2140 | 844 | 1920 |
| CGGGTTGGGCAGGAAGCAGCATGACCGCAGTGGGTC | 1740 | 959 | 17000 | 3250 |
| GGTTGTAAGTTCACAGGATGTGGTGTGTCCCTGTGG | 4130 | 827 | 6360 | 1400 |
| ATGTTTGGGGCCGGAAGTGGGTTGGAGGTGTGGCGG | 24700 | 706 | 23800 | 2830 |
| AACAAACAGTAGGCAGGAAGTGGTTAAACCGAAAGG | 8580 | 897 | 28900 | 3590 |
| ATCCCACTATAGGAAGCTTCTCTGTGGTTTTGAGCC | 369 | 1370 | 1640 | 1910 |
| GTAGAGACAGGAAATTATGTTGGTTTTCTTGCAGAA | 3530 | 724 | 3800 | 1310 |
| GAAAACACAGGAAGCCGTCCGCGCAACCGCGTTGCA | 1520 | 840 | 2160 | 1150 |
| GAAGGCGGTTCCGGTTCGCGGCGGTTCCCGGGTTTT | 515 | 794 | 466 | 1820 |

| Sequence | ETS1 binding intensity (ETS1 [1]) | RUNX1 binding intensity (RUNX1 [2]) | ETS1 binding intensity (ETS1 [3]) | RUNX1 binding intensity (RUNX1 [4]) |
| --- | --- | --- | --- | --- |
| GGTCCGGAAACGATTCTGGACCTGCGGGTATATCCA | 1050 | 776 | 1350 | 1070 |
| CATGTGCTTCCGGCTTGATCTGTGGTTATTCTGGTT | 1370 | 1270 | 2980 | 3010 |
| CCTCAATTTCCTGGCCAGAGAAACCACTGCCTCTCA | 546 | 1030 | 526 | 1810 |
| TGCTCAGAAGGGCATCCGGTTGCGGAGAAGGTACAC | 2130 | 653 | 2000 | 1370 |
| ACACCTCAGGCAGGATGTGGTAGGGGTTGCCCCAGA | 3730 | 1020 | 6810 | 2700 |
| CCTTTCCGCGAGACCTTCCGCGGTTATCCAGCGAGT | 372 | 1160 | 481 | 1510 |
| TGAAGCCATGGTTTCCTGTCTGCGGCTCAGATCAAG | 1020 | 717 | 1600 | 1490 |
| TTAGGCTCATGGGAAATGTGGTTTCTAAATCGCGGG | 494 | 912 | 639 | 988 |
| GCGAGGAGACAACTTCCTTTTGTGGTCTGACCCTGG | 638 | 857 | 1590 | 1970 |
| ACACACTGACTTCCTGTTGTGGGAGATAAAGTGTGG | 2500 | 698 | 2780 | 1730 |
| CCGTACTTCCGCTTTACTCAGATTTTGGACCGCGGG | 1810 | 1490 | 1780 | 3640 |
| AGGCCCGGATACCCGCCCCCAAAACCGCGTCCACAA | 523 | 1040 | 1050 | 1090 |
| CTCCGGCGGAAGTTGTCTCTTCGCCGCCGCCGCAGC | 3590 | 792 | 5200 | 1690 |
| TATTCTTCCTGTACTTAAGCTTGCTGGTGTGGTTTC | 397 | 868 | 492 | 1560 |
| GAAAACTAAGCAGGATGTGGTCTCGGCTGGAGCCTG | 2730 | 657 | 5380 | 2020 |
| AGATGCAAACACAGGAAACTTGTGGTCTATGCTGCT | 1800 | 803 | 7450 | 1160 |
| TGACAGACCCGGAAATAAGAGGAGACCACACACTTG | 1900 | 894 | 2660 | 1410 |
| TGACTAAGACCGGAAGAAACCACAAAAACACAAAAA | 2580 | 2700 | 6730 | 4540 |
